The values below come from PubChem BioAssay AID1508600 (Functional Genomics Laboratory (NCATS/FGL), 2020).

Out of some 53,000 sequences screened, about 3,700 (7%) were called active. Only a selection was taken, and actives are over-represented in it overall. A number with no mark means an inactive call.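 Rule for the calls: active = gene knockdowns whose robust z-score for IL-1 alpha signal is at least 2 or at most -2, so actives lie on both sides; inactive = the rest.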

This assay is described as follows: Components of the Cytosolic LPS Sensing Pathway: Gene Identification via Genome-wide siRNA Screen.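 Note: robust z of the log signal after scaling to non-targeting control siRNA wells of the plate.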 Conditions: RAW264.7 macrophages, IL-1a HTRF, actives lie on both sides, screened at 100 nM (by protocol), cells primed 5 h with Pam3CSK4 first. In outline:
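Supernatant IL-1a by HTRF from RAW264.7 cells primed with Pam3CSK4 (5 hours) and transfected with LipidA (24 hour) after 48h siRNA knockdown at 100 nM; cell viability checked with CellTiter-Glo.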
(In TR-FRET formats the signal depends on donor and acceptor labels being close together.)
For CGAUGUGACUAUUUGUUGATT against Snx11, the z-score is 0.425.

Regarding CGACCUGUUCGCCAUCAAATT against Scaf1, the z-score is 0.511.

With GGAGAAGAAGGUUCUUGCCTT against Hoxb13, the z-score was -1.03.

As for CCUGAAAGAUAACAAGUGGTT against Rnls, the z-score was 0.0112.

Take GCCCUCAUACCUACUAUGUTT against 4631405J19Rik: the z-score was 0.787.

As for CCAUCACGAGUGAAUUCGATT against Olfr945, the z-score is -2.13 (active).

In the case of AGCCGAUCCUGUGCCUGUUTT against Dnph1, the z-score was 0.592.

With GGACUAUGCAGUUUUAUUGTT against Chrac1, the z-score was -0.201.

CCAGAAGCCAUUAACUAUGTT against Lck: the z-score was -0.479.

As to CGUGAUUGAAUCUCAGGAGTT against Spata24, the z-score is -2.14 (active).

On to GCUGUCGUUGAAGGCAUUGTT against Olfr317, for which the z-score is -0.828.

For the sequence GGCAUUAUCGUGGUUGGCATT against Ntpcr, the z-score is -1.97.

On to GGCAAUCUCCUUUAAUUGATT against Zfp329, for which the z-score is 0.237.

In the case of GGAUGUUCCAUUUCUAAGCTT against Zfp30, the z-score was -3.76 (active).

GGACAAGAAAAAGGAUUAGTT against Clptm1: the z-score is -0.414.

As to GCUGCAUAGAAUGACACGATT against Pip5kl1, the z-score is 0.851.

Regarding GGUGGAAUUCAUUUUGACATT against Dnajb6, the z-score was -0.42.

Turning to GUGUUUUACCAUUGGACAUTT against Klra20, the z-score was 1.58.

As for GGUAUUCGUGGAGUGGAGATT against Pdcd2l, the z-score was 0.0458.

With GGAUUUUCUCUAUGCAGGCTT against Dcaf15, the z-score is 0.0862.

On to GGACCAUGUGACAAAGCCUTT against Fam131b, for which the z-score is 2.16 (active).

With GCGUACGUUCUCCUAACAUTT against Hbs1l, the z-score was -1.9.

With GCUCUGAUGUCAACCUUCCTT against Fam174c, the z-score was -2.23 (active).

In the case of “GGACCUGUAUUCACACCUUTT against Wdr61”, the z-score was 0.0931.

Consider GGGUUUUCGGGAGAUCUGUTT against Ltbp4, for which the z-score was -0.44.

GAAGACCAAGCUUUGUACUTT against Olfr339: the z-score was 2.28 (active).

Take GGUAUUUUUCAUGGCUCUCTT against Olfr305: the z-score is -0.0328.

As to GCCUGUAUAGAUGCUAUUCTT against Setd1a, the z-score was -0.894.

Turning to GCUUCCCUGCCGUGAUGAUTT against Git1, the z-score was -1.15.

With GGAACAGCAGCUUCCCUAATT against 4930555G01Rik, the z-score is -0.0144.

On to GGUGAUGCAGCAGAUCAUUTT against Nfyc, for which the z-score is 0.0427.

Consider CCAUGUAUGCCUCAACAUATT against Ltf, for which the z-score is 0.517.

GGAUAUAUUGAAAUGCCCATT against Zbtb14: the z-score is 0.394.

Turning to GCCGUCUACCCUGAUAACATT against Cp, the z-score is 0.67.

On to CCAGCAAAUAUCCUAGUAATT against Cdk19, for which the z-score was 0.111.

For the sequence GCAAUGGUUUCGGCUACGATT against Hoxb3, the z-score was 2.18 (active).

In the case of CGGACAAGUGUUUUUCGUUTT against Wwox, the z-score is 0.315.

In the case of CGAAUGAAAGAAUACCGUGTT against Dnajc6, the z-score is 0.0901.

As for GCCAUCGAUGUACUGAGCUTT against Psme2, the z-score was 0.525.

On to GGACAAGCUCCAAAACAACTT against Srsf4, for which the z-score is -0.292.

As for CGAGAGCUAAAAAGAGUAATT against Chd1, the z-score was 0.42.

Regarding GGAGAUAUCCAUCAAUAGUTT against Nbr1, the z-score was 0.874.

On to GGUCAUUCUAAUGACAAUCTT against Atg14, for which the z-score is -0.014.

Take GUCAUGAGAUUGAAUACAATT against Olfr569: the z-score was -0.0298.

Turning to CGACCACACAGGGAUAUACTT against Sectm1a, the z-score was -0.169.

As to GGUGCUUUGUUAUCCAUAATT against Tnfrsf26, the z-score was -2.72 (active).

With GGCUUGCUAAAGGAUGGGATT against Coq8b, the z-score was 0.0536.

Consider CGCCUUAAACGAAGCUGCUTT against 1700034E13Rik, for which the z-score is -1.28.

Take CGGGCAAUGUCAGAUUGUGTT against Vmn1r75: the z-score was 1.41.

As for GCUACUAUGUGCCCUGAUATT against Ms4a7, the z-score is -0.458.

With CCAAUCCUGAAUAAUGAGATT against Spag17, the z-score is 0.0419.

As for GGAAACCUCCGAAAGGCAUTT against Rcor1, the z-score was -0.0503.

Regarding GGGAAUAUUCAGUUGACAATT against Iigp1, the z-score is -1.14.

Consider GCUGCUUUGCUAUCUCCUGTT against Apof, for which the z-score was -2.25 (active).

In the case of CCAAGAAAAGUCCAGAAGCTT against Rorb, the z-score is 0.379.

As for GGUCAAGAAAUGGGCAAGCTT against Arhgdib, the z-score was 1.14.

Regarding GCCUAGUGACCCUUUACUATT against Stx1a, the z-score was 0.51.

Regarding CCAUAUAGCCUCAAAAUCGTT against Acat2, the z-score was -0.395.

Consider GCAGUAAAAUGACAUUUGGTT against Dennd6b, for which the z-score was 0.694.

Take GGACGAACAGUAUUAUACUTT against Lhx5: the z-score is 2.11 (active).

Take GCCGUUUGGUUUCGAACUUTT against Mboat2: the z-score was 1.17.

For the sequence GGACAGUAUAGUGGAGAUCTT against Fgf22, the z-score was 1.66.

Regarding GGAUUGUGCAGAGCAUCUGTT against Card14, the z-score was -1.45.

On to GCUCUACCCUGAAGAUAUATT against Immt, for which the z-score is 2.44 (active).

Turning to GGUAUUCCAAUAACUGUACTT against Fip1l1, the z-score is -0.269.

On to GGUAACUGGUGUCAUUUAATT against Zfp474, for which the z-score was 0.619.

For CGGAAGAACUACAAGUCGATT against Sipa1l3, the z-score is 2.09 (active).

For GCGAAGAGUGAUUGAUCCATT against Myh1, the z-score was -0.773.

In the case of GGGAUAGCUGUCUUUCAUUTT against Extl3, the z-score is -1.02.

As to GGAACAGCAGUUUUUGUUUTT against Rnf44, the z-score is 0.097.

Regarding GGCAUUUAGUAAAACCCUUTT against Rnf144a, the z-score is -2.43 (active).

With CCUCUUAAACAUGUCCUAGTT against Atp6v0a2, the z-score was -1.04.

GGAGAUCUUGAGAUUGUAUTT against Ticrr: the z-score is 0.424.

For the sequence GGUGCGAAGGAAAUUGCACTT against Mrps26, the z-score was 1.

For GGAAUAAAGCUCAUCUACGTT against Slc43a2, the z-score was 2.09 (active).

Consider GGUCACCAUCAUCAUCAAUTT against Carmil1, for which the z-score was 0.484.

Consider GCUACUCAUUUAGCAGAGATT against Olfr76, for which the z-score is -0.887.

Turning to GGUCAUCAAGCAGUGCUAUTT against Ncstn, the z-score is 4.32 (active).

In the case of GGGCUUUAUUCAUCCACUCTT against 1700067P10Rik, the z-score was 1.52.

Turning to AGAGGAAGCUCGAAAACGGTT against Zrsr2, the z-score was -0.2.

GGGAUUGAGGGAGAUUUUCTT against Tedc2: the z-score is -0.206.

On to CCCUCAACCUCCAACCACATT against Ceacam1, for which the z-score is -2.15 (active).

As for GGAAAUAAUGUUACUGACATT against Zfp445, the z-score was -0.178.

On to GGUGACAGGAAAGUUCUGUTT against Gsdmc2, for which the z-score is 2.07 (active).

GCCACUUCCGGUCAACUAUTT against Cog1: the z-score was 0.801.

Consider GGCUUUAAAGAAUGAUUCATT against Cfap97, for which the z-score was 0.197.

For the sequence GGAAGGUGUCAAUAAAGAUTT against Lypd3, the z-score is 0.0184.

Take GGCCUGUCCAAAGAAGUGATT against E2f3: the z-score is 2.2 (active).

With CCUAAAUCCUUUUGAACCCTT against Anapc16, the z-score is 0.295.

Take GCACUUUAAAAGAAUCACUTT against Slc2a12: the z-score is 2.11 (active).

Turning to GGAAGUUUGUAGAGUAUGUTT against Xylt1, the z-score is -0.187.

For the sequence GGACAACACAUUUGUGCUCTT against Sh2b2, the z-score was 0.209.

With GGAGAUCCAGUUUUUUAACTT against Ndst1, the z-score is 0.566.

CGGCAUGUCCUUCAUCGCUTT against Proser2: the z-score is -2.89 (active).

Regarding AAGGUUUGGAAACUCAUUGTT against Zbtb25, the z-score is -1.77.

As for GGAUGAUAUCUCAGUCAUGTT against Sult2a8, the z-score was 0.462.

Consider CCAUAAAUCACUCAGUUUGTT against Adad1, for which the z-score is 0.222.

With GCUGAGUGAAUCCACGUACTT against Mzb1, the z-score was -2.65 (active).

For the sequence CGUGUUCAAAAGAGUUUUCTT against Sos1, the z-score was 1.22.

Take GGGACAAUGUACAUCUACUTT against Dnaaf6b: the z-score is -0.199.

GGUCUCUGUAGAGAUGGCATT against 6820408C15Rik: the z-score was -2.52 (active).

GCUCGAUAUAAUUUCACACTT against Neto1: the z-score was -0.75.

In the case of GGAAUUUAAGGUGUUCACATT against Lcn3, the z-score was -0.197.

For the sequence GGAACUCACCCUCAGCUUGTT against Tmem260, the z-score is 0.313.

GCCUUUGCACAGUUUGGACTT against BC002059: the z-score was -1.13.

Take GGGCCAUGAUAGGACACACTT against Nme4: the z-score is 2.97 (active).

As to GGAUCGUGAGCUUCUAUUATT against Gask1a, the z-score was 0.434.

Turning to GGUAUUUAGAAACAUCAGUTT against Wls, the z-score is -2.16 (active).
